Experiment [1] in a line: Primary qHTS for inhibitors of nuclear receptor binding SET domain protein 2 (NSD2) in an RCH-ACV wild type WT cells (2C) (AID 1645877). Note: nearly all actives have a fitted effect of over 70% in size. Note: potency is the fitted concentration of half-maximal effect.
The target of experiment [2] is Glutathione peroxidase 1 (Homo sapiens) (UniProt P07203). Description: Primary qHTS Assay for Inhibitors of Recombinant Selenoprotein Glutathione Peroxidase 1 (GPX1) (AID 1845191). Note: nearly all actives have a fitted effect of over 65% in size. An outline of the steps: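 GR-coupled readout: NADPH consumption tracked by fluorescence, ex 340/em 450 nm, at t=0 and after 15 min at RT. Final mix 10 nM GPX1, 1 mM GSH, 0.5 mM CHP, 0.5 mM NADPH, 100 nM GR, 0.01% BSA, following 30 min enzyme–compound preincubation.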
Glutathione peroxidase 1 (Homo sapiens), sequence (P07203 whole entry, looked up): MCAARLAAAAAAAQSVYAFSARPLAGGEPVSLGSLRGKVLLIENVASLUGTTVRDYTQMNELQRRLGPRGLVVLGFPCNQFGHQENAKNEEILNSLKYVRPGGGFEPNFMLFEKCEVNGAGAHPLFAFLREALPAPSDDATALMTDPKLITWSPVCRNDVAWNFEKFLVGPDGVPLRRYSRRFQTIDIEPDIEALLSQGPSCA
(In general: qHTS replaces the single test concentration by a dilution series.)

Experiment [3] deals with Phospholipid hydroperoxide glutathione peroxidase GPX4 (Homo sapiens) (UniProt P36969). Description: Primary qHTS Assay for Inhibitors of Recombinant Selenoprotein Glutathione Peroxidase 4 (GPX4) (AID 1845192). Note: nearly all actives have a fitted effect of over 65% in size. An outline of the steps: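 Steps: GPX4 plus compound, 30 min RT; add GR/GSH/NADPH master mix; start with cumene hydroperoxide; read 340/450 nm fluorescence at 0 and 15 min. Finals were 200 nM GPX4, 1 mM GSH, 0.5 mM CHP, 0.5 mM NADPH, 100 nM GR.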
Phospholipid hydroperoxide glutathione peroxidase GPX4 (Homo sapiens), sequence (P36969 whole entry, looked up): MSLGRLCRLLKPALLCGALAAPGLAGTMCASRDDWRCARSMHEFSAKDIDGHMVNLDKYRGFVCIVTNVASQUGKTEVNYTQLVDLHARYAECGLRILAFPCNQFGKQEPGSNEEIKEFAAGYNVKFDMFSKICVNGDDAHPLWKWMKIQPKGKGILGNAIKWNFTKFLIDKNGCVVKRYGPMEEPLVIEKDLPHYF

Experiment [4] concerns the target Luciferin 4-monooxygenase (Photinus pyralis) (UniProt P08659). Description: Primary firefly luciferase (FLuc) qHTS assay for identification of artifact compounds. (AID 1845220). Note: nearly all actives have a fitted effect of over 60% in size. Note: potency is the fitted concentration of half-maximal effect. An outline of the steps: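 Enzymatic FLuc inhibition assay: compounds pre-exposed to luciferin/ATP (10 uM each) for 15 min, then purified P. pyralis enzyme at 10 nM added. Read-out: luminescence at 5 min.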

The nature of experiment [5]: Primary fluorescence-based thiol-reactive (MSTI) qHTS assay for identification of artifact compounds. (AID 1845221). Note: nearly all actives have a fitted effect of over 65% in size. Note: potency is the fitted concentration of half-maximal effect. An outline of the steps: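 In PBS pH 7.4 with 2% DMSO, each compound met 4 uM MSTI for one hour at ambient temperature, shielded from light, before fluorescence detection.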
The subject of experiment [6] is Nanoluciferase (engineered Oplophorus gracilirostris luciferase). Description: Primary Nanoluciferase (NLuc) qHTS assay for identification of artifact compounds. (AID 1845222).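 Note: NLuc secreted into diluted conditioned medium of S16 cells; series mostly up to about 54 µM.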 A digest of the protocol: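 S16 cell supernatant NLuc, 1:55; cpds qHTS; 15 min RT dark; Nano-Glo substrate 1:100, 5 min; luminescence; Hill fit of % inhibition.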
A short description of experiment [7]: Primary redox qHTS assay for identification of artifact compounds. (AID 1845223). An outline of the steps:
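Redox-cycling detection via DTT (250 uM final) oxidation coupled to Amplex Red (25 uM)/HRP (250 mU/mL) in HBSS. 15 min preincubation plus 30 min after DTT, room temperature. Ex/Em 525/598 nm; 4-parameter Hill fit against DMSO and 10 uM DA3003.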

“And” between values parts separate entries of the source, which are not always exact repeats. Equal entries are not always repeated. A number with no mark means an inactive call. Records with an inconclusive call do not appear. The source made the active and inactive calls. Calls come from the whole dose curve; as a rule, active = well fitted curve in the direction sought with a large enough effect; inconclusive = small, poorly fitted or top-dose-only effect, or another doubt; inactive = no such curve, though single readings can be large; an effect the other way counts as inactive or inconclusive. Where a SMILES comes first, the peptide text is derived from it. Bridges are numbered along the chain shown (N, C = ends). [ ]: non-standard residue; d: D form. NMeY = CN[CH](Cc1ccc(O)cc1)C(=O)O

As for `CCOc1cc(C(=O)N2CCC(N3CCN(C)CC3)CC2)ccc1Nc1ncc2c(n1)N(C1CCCC1)c1ccccc1C(=O)N2C`, in experiment [1], the Potency is 1.29 µM (active) and 1.66 µM (active). The Potency entry in experiment [2], in experiment [3], in experiment [4], in experiment [5], in experiment [6] and in experiment [7] was “inactive” each time.

With `CCC(C)C1NC(=O)C2CCCN2C(=O)C(NC(C)=O)C(C)OC(=O)C(Cc2ccc(OC)cc2)N(C)C(=O)C2CCCN2C(=O)C(C(C)C)NC1=O` (stereo not given) (Ac-TPIVP[NMeY](Me); ester 1-C; configuration not given here), the Potency entry in experiment [1], in experiment [2], in experiment [3], in experiment [4], in experiment [5] and in experiment [6] was “inactive” in each case. Also, the Potency result in experiment [7] was “inactive”.

Regarding `N#Cc1cc(F)cc(-c2nc(-c3ccccn3)no2)c1`, the Potency entry in experiment [1], in experiment [2], in experiment [3], in experiment [5], in experiment [6] and in experiment [7] was “inactive” each time. In experiment [4], the Potency is 7570 nM (active).

`CC1=C2C3OC(=O)C(C)C3(O)CCC2(C)CCC1O` (stereo not given): the Potency result in experiment [1], in experiment [2], in experiment [3], in experiment [4], in experiment [6] and in experiment [7] was “inactive” each time. Moreover, the Potency in experiment [5] is 11900 nM (active).

Turning to `CC1(O)CC(O)C2(O)C=COC(O[C@@H]3O[C@H](CO)[C@@H](O)[C@H](O)[C@H]3O)C12` (stereo not given in full), the Potency result in experiment [1], in experiment [2], in experiment [3], in experiment [4], in experiment [6] and in experiment [7] was “inactive” in each case. The Potency in experiment [5] is 11700 nM (active).

As for `O=C(CO)[C@@H](O)[C@H](O[C@@H]1O[C@H](CO)[C@H](O)[C@H](O)[C@H]1O)[C@H](O)CO`, the Potency result in experiment [1], in experiment [2], in experiment [3], in experiment [4], in experiment [5] and in experiment [6] was “inactive” each time. Besides, in experiment [7], the Potency result was “inactive”.

With `CC(C)CC(=O)O[C@@H]1OC=C(CO[C@@H]2O[C@H](CO)[C@@H](O)[C@H](O)[C@H]2O)[C@H]2[C@@H]3O[C@H]3[C@@](O)(CO)[C@@H]12`, the Potency result in experiment [1], in experiment [2], in experiment [3], in experiment [4], in experiment [5] and in experiment [6] was “inactive” in each case. In addition, the Potency entry in experiment [7] is “inactive”.

Consider `O=C(c1ccc2nccnc2c1)N1CCCCC1`, for which the Potency entry in experiment [1], in experiment [2], in experiment [3], in experiment [4], in experiment [5] and in experiment [6] was “inactive” in each case. The Potency result in experiment [7] is “inactive”.

Take `COc1ccc(-c2cnc(-c3cccc4c3-c3ccccc3C4=O)o2)cc1`: the Potency in experiment [1] is 89.3 nM (active). The Potency result in experiment [2], in experiment [3], in experiment [4], in experiment [5], in experiment [6] and in experiment [7] was “inactive” each time.

Consider `FC(F)(F)c1ccc(Nc2nc(-c3c(C(F)(F)F)nc4ccccn34)cs2)cc1`, for which the Potency in experiment [1] was 372 nM (active). In addition, the Potency result in experiment [2], in experiment [3], in experiment [4], in experiment [5], in experiment [6] and in experiment [7] was “inactive” in each case.

As for `O=C(O)[C@@H]1C[C@H]2C[C@@H](CCc3nn[nH]n3)CC[C@H]2CN1`, the Potency entry in experiment [1], in experiment [2], in experiment [3], in experiment [4], in experiment [5] and in experiment [6] was “inactive” each time. In addition, the Potency result in experiment [7] was “inactive”.

For `Cc1ccc(Cc2c(C)nc3nc(SCC(=O)NCCN4CCNCC4)nn3c2C)cc1`, the Potency result in experiment [1], in experiment [2], in experiment [3], in experiment [4], in experiment [5] and in experiment [6] was “inactive” throughout. In experiment [7], the Potency result was “inactive”.

As for `C=CC(=O)Nc1cccc(CN2C(=O)N(c3c(Cl)c(OC)cc(OC)c3Cl)Cc3cnc(NCCCCN(CC)CC)nc32)c1`, the Potency in experiment [1] was 2580 nM (active). Further, the Potency result in experiment [2], in experiment [3], in experiment [4], in experiment [5], in experiment [6] and in experiment [7] was “inactive” each time.

Turning to `CC(C)CCC[C@@H](C)[C@H]1CC[C@H]2[C@@H]3CC(=O)[C@H]4C[C@@H](O)CC[C@]4(C)[C@H]3CC[C@]12C`, the Potency result in experiment [1], in experiment [2], in experiment [3], in experiment [4], in experiment [5] and in experiment [6] was “inactive” in each case. Further, the Potency result in experiment [7] is “inactive”.

Turning to `O=C1NC(=O)C(c2cn3c4c(cccc24)CCC3)C1c1c[nH]c2ccccc12` (stereo not given), the Potency in experiment [1] is 916 nM (active). Also, the Potency entry in experiment [2], in experiment [3], in experiment [4], in experiment [5], in experiment [6] and in experiment [7] was “inactive” in each case.

Values taken from PubChem BioAssay (NCATS).
